According to PubChem BioAssay (Tox21):
Results filed as inconclusive are left out. Where a call stands in place of a potency, no number is given. Calls of active or inactive are those of the source. Unless noted, calls come from the whole dose curve; as a rule, active = well fitted curve in the direction sought with a large enough effect in the repeat runs; inconclusive = weak or mixed curves; inactive = no such curve, though single readings can be large; an effect the other way counts as inactive or inconclusive.

Assay: qHTS assay to identify small molecule antagonists of the androgen receptor (AR) signaling pathway using the MDA cell line in the presence of 0.5 nM R1881 - cell viability counter screen (AID 1259242); note: nearly all actives have a fitted effect of over 45% in size
Conditions: MDA-kb2 viability, CellTiter-Fluor protease fluorescence, 16 h; series mostly up to 92.4 µM
Method in brief: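 Fluorescence from CellTiter-Fluor, which reports protease activity of live cells, was read 30 min after reagent addition to MDA-kb2 cells that had been incubated 16 hr with compound and 0.5 nM R1881.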

| Compound | Potency |
| --- | --- |
| CCCCCO | inactive |
| O=[N+]([O-])c1ccccc1CCO | inactive |
| CC(O)C(C)O (stereo not drawn) | inactive |
| c1ccc(CN(Cc2ccccc2)Cc2ccccc2)cc1 | inactive |
| CC(CCl)OC(C)CCl (stereo not drawn) | inactive |
| CCC(=O)O[C@]1(C(=O)COC)[C@@H](C)C[C@H]2[C@@H]3CCC4=CC(=O)C=C[C@]4(C)C3(F)[C@@H](O)C[C@@]21C (stereo partly drawn) | inactive |
| Clc1ccccc1-c1nc(-c2ccncc2)no1 | inactive |
| C=CC(C)(O)CC/C=C(/C)CCC=C(C)C (stereo not drawn) | inactive |
| CCOc1ccccc1O | inactive |
| C[Si](C)(C)O[Si](C)(C)O[Si](C)(C)C | inactive |
| CC(=O)S[C@H](C(=O)N[C@H]1Cc2ccccc2[C@H]2CCC[C@@H](C(=O)O)N2C1=O)C(C)C | inactive |
| CC/C=C/CCO | inactive |
| COC(=O)C(C)(C)C | inactive |
| S=c1[nH][nH]c(=S)s1 | inactive |
| Cc1cc(C)n(CO)n1 | inactive |
| O=C(O)c1ccccc1-n1cc(C(=O)O)c(=O)c2cc(Nc3c(F)cc(F)cc3Cl)c(Cl)cc21 | inactive |
| CC(=O)OCC(=O)[C@@]1(O)CC[C@H]2[C@@H]3CCC4=CC(=O)C=C[C@]4(C)[C@@]3(F)[C@@H](O)C[C@@]21C | inactive |
| CCC(C)CCCC(C)(C)O (stereo not drawn) | inactive |
| CCCCCCCCCCCCCCCCN | inactive |
| COc1ccc(/C=C/S(=O)(=O)NC(=O)c2ccc(C)cc2Cl)cc1 | inactive |

| Compound | Potency |
| --- | --- |
| N#Cc1ccc(CC(=O)c2cccc(C(F)(F)F)c2)cc1 | inactive |
| Cc1cccc(C)c1NC(=O)CN1CCCC1 | inactive |
| Cc1c(Nc2ncccc2C(=O)O)cccc1C(F)(F)F | inactive |
| O=C(O)c1cc(C(=O)O)cc([N+](=O)[O-])c1 | inactive |
| CCCCC(CC)COCCC#N (stereo not drawn) | inactive |
| O=C1c2ccccc2C(=O)C1c1ccc2ccccc2n1 | inactive |
| CCc1cnc(C(=O)O)c(C(=O)O)c1 | inactive |
| O=[N+]([O-])c1ccc(Cl)cc1Cl | inactive |
| CCCCCC1CCC(=O)O1 (stereo not drawn) | inactive |
| Nc1nc(Cl)nc2c1ncn2[C@H]1C[C@H](O)[C@@H](CO)O1 | inactive |
| O=Cc1ccc([N+](=O)[O-])cc1 | inactive |
| C=CC(O)CCCCC (stereo not drawn) | inactive |
| Nc1ccccc1Nc1ccccc1 | inactive |
| FC1(F)C(F)(F)C(F)(F)C2(F)C(F)(C1(F)F)C(F)(F)C(F)(F)C1(F)C(F)(F)C(F)(F)C(F)(F)C(F)(F)C12F (stereo not drawn) | inactive |
| C=C[Si]1(C)O[Si](C)(C=C)O[Si](C)(C=C)O[Si](C)(C=C)O1 (stereo not drawn) | inactive |
| OCCOc1cccc(OCCO)c1 | inactive |
| O=C(O)COCC(=O)O | inactive |
| CCCCCCCCCC(C)C=O (stereo not drawn) | inactive |
| CC(C)CCCCCCCOC(=O)c1ccc(C(=O)OCCCCCCCC(C)C)c(C(=O)OCCCCCCCC(C)C)c1 | inactive |

Assay: qHTS assay to identify small molecule phospholipidosis (PLD) inducers (AID 1259344; active = well fitted curve in the direction sought with a large enough effect; an effect the other way counts as inactive or inconclusive)
Conditions: HepG2 phospholipidosis, LipidTOX Red imaging, 24 h; series mostly up to 38.3 µM
Method in brief: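 Quantitative HTS in HepG2: compound plus LipidTOX Red dye for 24 h, paraformaldehyde fixation with Hoechst 33342, widefield high-content imaging; amiodarone as positive and DMSO as negative control.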

| Compound | Potency |
| --- | --- |
| Clc1ccccc1-c1nc(-c2ccncc2)no1 | inactive |
| CC(=O)OCC(=O)[C@@]1(O)CC[C@H]2[C@@H]3CCC4=CC(=O)C=C[C@]4(C)[C@@]3(F)[C@@H](O)C[C@@]21C | inactive |
| CCCCCCCCCCCCCCCCN | inactive |
| Cc1cccc(C)c1NC(=O)CN1CCCC1 | inactive |
| Cc1c(Nc2ncccc2C(=O)O)cccc1C(F)(F)F | inactive |
| Nc1nc(Cl)nc2c1ncn2[C@H]1C[C@H](O)[C@@H](CO)O1 | inactive |

Assay: qHTS assay to identify small molecule HDAC inhibitors (AID 1259364); note: nearly all actives have a fitted effect of over 45% in size; note: potency is the fitted concentration of half-maximal effect
Conditions: HCT-116 HDAC-Glo I/II luminescence, 2 h; series mostly up to 92.4 µM
Method in brief: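 Endogenous HDAC class I/II activity was measured in wild-type HCT-116 cells by HDAC-Glo luminescence after 2 h compound treatment.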

| Compound | Potency |
| --- | --- |
| CCCCCO | inactive |
| O=[N+]([O-])c1ccccc1CCO | inactive |
| CC(O)C(C)O (stereo not drawn) | inactive |
| c1ccc(CN(Cc2ccccc2)Cc2ccccc2)cc1 | inactive |
| CC(CCl)OC(C)CCl (stereo not drawn) | inactive |
| CCC(=O)O[C@]1(C(=O)COC)[C@@H](C)C[C@H]2[C@@H]3CCC4=CC(=O)C=C[C@]4(C)C3(F)[C@@H](O)C[C@@]21C (stereo partly drawn) | inactive |
| Clc1ccccc1-c1nc(-c2ccncc2)no1 | 2660 nM (active) |
| C=CC(C)(O)CC/C=C(/C)CCC=C(C)C (stereo not drawn) | inactive |
| CCOc1ccccc1O | inactive |
| C[Si](C)(C)O[Si](C)(C)O[Si](C)(C)C | inactive |
| CC(=O)S[C@H](C(=O)N[C@H]1Cc2ccccc2[C@H]2CCC[C@@H](C(=O)O)N2C1=O)C(C)C | inactive |
| CC/C=C/CCO | inactive |
| COC(=O)C(C)(C)C | inactive |
| S=c1[nH][nH]c(=S)s1 | inactive |
| Cc1cc(C)n(CO)n1 | inactive |
| O=C(O)c1ccccc1-n1cc(C(=O)O)c(=O)c2cc(Nc3c(F)cc(F)cc3Cl)c(Cl)cc21 | inactive |
| CC(=O)OCC(=O)[C@@]1(O)CC[C@H]2[C@@H]3CCC4=CC(=O)C=C[C@]4(C)[C@@]3(F)[C@@H](O)C[C@@]21C | inactive |
| CCC(C)CCCC(C)(C)O (stereo not drawn) | inactive |
| CCCCCCCCCCCCCCCCN | inactive |

| Compound | Potency |
| --- | --- |
| COc1ccc(/C=C/S(=O)(=O)NC(=O)c2ccc(C)cc2Cl)cc1 | inactive |
| N#Cc1ccc(CC(=O)c2cccc(C(F)(F)F)c2)cc1 | inactive |
| Cc1cccc(C)c1NC(=O)CN1CCCC1 | inactive |
| O=C(O)c1cc(C(=O)O)cc([N+](=O)[O-])c1 | inactive |
| CCCCC(CC)COCCC#N (stereo not drawn) | inactive |
| O=C1c2ccccc2C(=O)C1c1ccc2ccccc2n1 | 1910 nM (active) |
| CCc1cnc(C(=O)O)c(C(=O)O)c1 | inactive |
| O=[N+]([O-])c1ccc(Cl)cc1Cl | inactive |
| CCCCCC1CCC(=O)O1 (stereo not drawn) | inactive |
| Nc1nc(Cl)nc2c1ncn2[C@H]1C[C@H](O)[C@@H](CO)O1 | inactive |
| O=Cc1ccc([N+](=O)[O-])cc1 | inactive |
| C=CC(O)CCCCC (stereo not drawn) | inactive |
| Nc1ccccc1Nc1ccccc1 | inactive |
| FC1(F)C(F)(F)C(F)(F)C2(F)C(F)(C1(F)F)C(F)(F)C(F)(F)C1(F)C(F)(F)C(F)(F)C(F)(F)C(F)(F)C12F (stereo not drawn) | inactive |
| C=C[Si]1(C)O[Si](C)(C=C)O[Si](C)(C=C)O[Si](C)(C=C)O1 (stereo not drawn) | inactive |
| OCCOc1cccc(OCCO)c1 | 24300 nM (active) |
| O=C(O)COCC(=O)O | inactive |
| CCCCCCCCCC(C)C=O (stereo not drawn) | inactive |
| CC(C)CCCCCCCOC(=O)c1ccc(C(=O)OCCCCCCCC(C)C)c(C(=O)OCCCCCCCC(C)C)c1 | inactive |
